Test results: PubChem BioAssay (Tox21)
Results filed as inconclusive are left out. A call without a number means that no potency is given here. The source made the active and inactive calls. Calls come from the whole dose curve; as a rule, active = well fitted cell-killing curve with a large enough effect in the repeat runs; inconclusive = weak or mixed curves, or effect the other way; inactive = flat fitted curve, though single readings scatter.

What was measured:
[1] = cAMP Responsive Elements (CRE) small molecule antagonists, cell-based qHTS assay: qHTS cell viability counter screen (AID 2060913); note: nearly all actives have a fitted effect of over 40% in size
In short: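 HEK293T CRE-bla, 2,000 cells/well, 18 h preincubation; cpd in DMSO + NKH477 0.25 uM final, 3 h 37 C/5% CO2; LiveBLAzer 2 h RT, then CellTiter-Glo 30 min RT, luminescence.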

[2] = cAMP Responsive Elements (CRE) small molecule agonists, cell-based qHTS assay: qHTS cell viability counter screen (AID 2060914); note: nearly all actives have a fitted effect of over 50% in size
In short: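 In the same wells as the reporter read, viability of CRE-bla HEK 293T cells was quantified by CellTiter-Glo luminescence after a 3 h compound exposure.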

| SMILES | Potency [1] | Potency [2] |
| --- | --- | --- |
| Cc1c(OCC(F)(F)F)ccnc1CS(=O)c1nc2ccccc2[nH]1 (stereo unspecified) | inactive | inactive |
| Clc1ccccn1 | inactive | inactive |
| CN1CCC(N(Cc2cccs2)c2ccccc2)CC1 | inactive | inactive |
